Source: paper PMC5540273 (PLoS ONE, 2017)

Assays:
Conditions in all cases: concentration: 1 μM,replicates: in singlicate; n = 1
PIK3C2G = tested on: PIK3C2G
PIK3CA = tested on: PIK3CA
PIK3CB = tested on: PIK3CB
PIK3CD = tested on: PIK3CD
PIK3CG = tested on: PIK3CG
PIK4CB = tested on: T1, PIK4CB
T1 construct: gene PI4KB

PIKFYVE = tested on: PIKFYVE
PIM1 = tested on: PIM1
PIM2 = tested on: PIM2
PIM3 = tested on: PIM3
PIP5K1A = tested on: PIP5K1A
PIP5K1C = tested on: PIP5K1C
PIP5K2B = tested on: PIP5K2B
PIP5K2C = tested on: T2, PIP5K2C
T2 construct: gene PIP4K2C

PKAC-alpha = tested on: T3, PKAC-alpha
T3 construct: gene PRKACA

PKAC-beta = tested on: T4, PKAC-beta
T4 construct: gene PRKACB

PKMYT1 = tested on: PKMYT1
PKN1 = tested on: PKN1
PKN2 = tested on: PKN2
PLK1 = tested on: PLK1
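Further: KINOMEscan kinase panel screen.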

Row | SMILES | %Inh (PIK3C2G) | %Inh (PIK3CA) | %Inh (PIK3CB) | %Inh (PIK3CD) | %Inh (PIK3CG) | %Inh (PIK4CB) | %Inh (PIKFYVE) | %Inh (PIM1) | %Inh (PIM2) | %Inh (PIM3) | %Inh (PIP5K1A) | %Inh (PIP5K1C) | %Inh (PIP5K2B) | %Inh (PIP5K2C) | %Inh (PKAC-alpha) | %Inh (PKAC-beta) | %Inh (PKMYT1) | %Inh (PKN1) | %Inh (PKN2) | %Inh (PLK1)
1 | CC(C(=O)NC1CCN(c2ccnc(Nc3ccc(F)cc3)n2)C1)c1ccc(Cl)cc1 (stereo not drawn) [GSK1379713] | 0% | 0% | 0% | 15% | 0% | 0% | 9% | 9% | 0% | 0% | 21% | 0% | 1% | 4% | 0% | 6% | 0% | 4% | 0% | 0%
2 | Nc1nccc(-c2ccc3c(N)n[nH]c3c2)n1 [GSK1034945] | 0% | 5% | 0% | 3% | 2% | 0% | 0% | 9% | 0% | 7% | 0% | 29% | 48% | 10% | 12% | 0% | 8% | 0% | 9% | 0%
3 | CCN1CCN(CCCC(=O)Nc2n[nH]c3nc(-c4ccc(O)cc4)c(Br)cc23)CC1 [SB-731579] | 16% | 0% | 0% | 44% | 6% | 16% | 14% | 57% | 89% | 72% | 12% | 30% | 0% | 24% | 0% | 0% | 0% | 0% | 6% | 0%
4 | Cc1ccc(Nc2ccnc(Nc3ccc4c(c3)CS(=O)(=O)C4)n2)cc1O.Cl [GW579362] | 42% | 2% | 0% | 0% | 31% | 67% | 0% | 29% | 0% | 5% | 29% | 39% | 80% | 90% | 7% | 0% | 0% | 11% | 0% | 0%
5 | CN1CCN(CCNc2nc3cc(Oc4ccc(NC(=O)Nc5cc(C(F)(F)F)ccc5F)cc4)ccc3[nH]2)CC1.Cl.Cl [GW768504] | 0% | 0% | 0% | 0% | 0% | 0% | 0% | 10% | 2% | 0% | 20% | 0% | 0% | 0% | 0% | 2% | 0% | 0% | 8% | 0%
6 | CS(=O)c1ccc(-c2coc3ccc(-c4n[nH]c(=O)o4)cc23)cc1 (stereo not drawn) | 49% | 46% | 41% | 35% | 78% | 43% | 64% | 87% | 82% | 84% | 0% | 68% | 20% | 79% | 0% | 23% | 8% | 8% | 12% | 6%
7 | COc1cc2nccc(Nc3ccc(Oc4ccccc4)cc3)c2cc1OC.Cl [GI261656] | 0% | 0% | 0% | 0% | 0% | 0% | 5% | 0% | 0% | 0% | 10% | 56% | 46% | 31% | 0% | 0% | 0% | 0% | 0% | 0%
8 | OCCn1cc(-c2cnc3nnn(Cc4ccc5ncccc5c4)c3n2)cn1 | 0% | 0% | 0% | 0% | 0% | 0% | 40% | 1% | 0% | 10% | 1% | 3% | 0% | 0% | 0% | 0% | 0% | 0% | 0% | 0%
9 | FC(F)(F)c1cc(Br)cc(Nc2nccc(-c3cnn4ncccc34)n2)c1 [GW810578] | 25% | 3% | 16% | 51% | 10% | 30% | 10% | 25% | 0% | 23% | 0% | 3% | 0% | 94.2% | 17% | 0% | 1% | 12% | 27% | 9%
10 | COc1cc2c(Nc3ccc(NC(=O)c4ccccc4)cc3)ncnc2cc1OCCCN1CCOCC1 [GSK301329] | 0% | 0% | 0% | 0% | 0% | 0% | 0% | 0% | 0% | 0% | 0% | 27% | 14% | 0% | 3% | 14% | 1% | 0% | 0% | 0%
11 | COC(=O)Nc1nc2cc(Oc3ccc(NC(=O)Nc4cc(C(F)(F)F)ccc4Cl)cc3)ccc2[nH]1.Cl [GW697465] | 0% | 0% | 16% | 4% | 0% | 0% | 20% | 30% | 0% | 22% | 56% | 63% | 15% | 53% | 0% | 0% | 0% | 0% | 0% | 0%
12 | CNC(=O)c1ccccc1Nc1nc(Nc2cccc(CS(C)(=O)=O)c2)ncc1C.O=CO [GSK1520489] | 0% | 0% | 0% | 0% | 20% | 12% | 0% | 18% | 0% | 0% | 55% | 52% | 84% | 79% | 11% | 28% | 84% | 56% | 2% | 97.9%
13 | Cn1ccc2ncnc(Oc3ccc(NC(=O)Nc4cncc(C(F)(F)F)c4)c(Cl)c3)c21 | 0% | 0% | 0% | 0% | 0% | 0% | 0% | 3% | 1% | 0% | 29% | 20% | 6% | 0% | 0% | 0% | 6% | 0% | 0% | 0%
14 | COc1ccc(Nc2nccc(N3CCC(NC(=O)c4cccc(C#N)c4)C3)n2)cc1 (stereo not drawn) [GSK1379730] | 0% | 0% | 0% | 25% | 0% | 0% | 0% | 0% | 0% | 0% | 4% | 35% | 0% | 23% | 12% | 9% | 0% | 37% | 0% | 0%
15 | COc1cc2ncn(-c3cc(OCC4CCCCC4)c(C(N)=O)s3)c2cc1OC [GSK204559] | 38% | 0% | 0% | 0% | 5% | 0% | 0% | 0% | 0% | 11% | 0% | 61% | 12% | 11% | 9% | 0% | 2% | 24% | 0% | –
16 | NC(=O)Nc1sc(-c2ccc(F)cc2)cc1C(N)=O [GW789449] | 19% | 0% | 0% | 30% | 1% | 18% | 22% | 0% | 0% | 0% | 93.9% | 65% | 87% | 28% | 0% | 26% | 0% | 7% | 54% | 37%
17 | C[C@@H](Oc1cc(-n2cnc3ccc(-c4ccncc4)cc32)sc1C(N)=O)c1ccccc1Cl [GSK483724] | 6% | 53% | 68% | 87% | 97.7% | 79% | 95.1% | 46% | 64% | 23% | 0% | 85% | 13% | 81% | 13% | 5% | 0% | 17% | 10% | –
18 | C[C@@H](Oc1cc(-n2cnc3cc(-c4cnn(C)c4)ccc32)sc1C(N)=O)c1ccccc1Cl [GSK580432] | 0% | 0% | 0% | 32% | 24% | 0% | 61% | 20% | 0% | 18% | 0% | 38% | 37% | 3% | 2% | 0% | 15% | 0% | 72% | –
19 | CC(C)S(=O)(=O)N1CCN(Cc2ccc3c(c2)nc(NC(=O)c2ccsc2)n3C[C@H](O)c2ccccc2)CC1 [GW635815] | 0% | 0% | 0% | 21% | 0% | 0% | 0% | 8% | 0% | 7% | 0% | 15% | 35% | 24% | 0% | 27% | 8% | 6% | 25% | 0%
20 | CC(=O)c1c(-c2ccncc2)[nH]c(-c2ccncc2)c1C [GW493036] | 0% | 0% | 0% | 38% | 0% | 0% | 26% | 11% | 0% | 9% | 50% | 91.1% | 19% | 16% | 0% | 47% | 0% | 16% | 0% | 18%
21 | O=C(Nc1n[nH]c2cc(-c3ccco3)ccc12)C1CC1 [SB-737447] | 17% | 0% | 0% | 0% | 0% | 18% | 1% | 6% | 0% | 22% | 45% | 12% | 27% | 0% | 0% | 0% | 0% | 0% | 12% | 0%
